About 2,000 (36%) of roughly 5,500 compounds were called active. About 18% were inconclusive and are not listed. Rule as the data show it: active = normalized growth mostly below about 0.91 (no sharp cut-off); inconclusive = no clear call, values can overlap the other calls; inactive = mostly above about 0.92. Some of the results follow.
Experiment: chemical genetic growth profiling, strain panel (AID 1159580);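 also: tested at 20 µM; growth read once vehicle control cultures reached saturation at 30 °C; 1 = growth at the plate median or of vehicle wells; lower values mean less growth of the strain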
Details: S. cerevisiae deletion strains, growth OD
[1] = locus YDL101C, strain DUN1, hits give low values
[2] = locus YHR030C, strain SLT2, hits give low values

Measured: normalized growth

Cc1onc(-c2ccc(Cl)cc2)c1-c1ccnn1C(=O)NC(C)C
active: locus YGR078C, strain PAC10, hits give low values 0.92 | locus YHR087W, strain rtc3, hits give low values 0.906 | locus YJR075W, strain HOC1, hits give low values 0.73 | locus YKL190W, strain CNB1, hits give low values 0.906 | locus YLR058C, strain SHM2 (second series), hits give low values 0.92 | locus YLR085C, strain ARP6, hits give low values 0.591 | locus YMR219W, strain ESC1, hits give low values 0.933 | locus YNL298W, strain CLA4 (second series), hits give low values 0.836 | locus YNL322C, strain KRE1, hits give low values 0.921 | locus YNR030W, strain Alg12, hits give low values 0.804 | locus YPL241C, strain CIN2, hits give low values 0.789
inactive: locus YAL013W, strain DEP1, hits give low values 0.966 | locus YBR229C, strain ROT2, hits give low values 0.932 | locus YCL061C, strain MRC1, hits give low values 0.963 | [1] 0.974 | locus YDR150W, strain NUM1, hits give low values 0.96 | locus YEL061C, strain CIN8, hits give low values 0.94 | [2] 0.918 | locus YJR043C, strain POL32, hits give low values 0.949 | locus YLR039C, strain RIC1, hits give low values 0.989 | locus YLR262C, strain YPT6, hits give low values 1.02 | locus YML094W, strain GIM5, hits give low values 0.964 | locus YMR263W, strain SAP30, hits give low values 0.951 | locus YNL153C, strain GIM3, hits give low values 0.964 | locus YPL055C, strain LGE1, hits give low values 0.835 | locus YPR135W, strain CTF4, hits give low values 0.71

O=C(NNc1ccc(F)cc1F)c1sccc1Cl
inactive: locus YAR019C, strain CDC15, hits give low values 0.974 | locus YBL105C, strain PKC1, hits give low values 0.96 | locus YBR135W, strain CKS1, hits give low values 0.978 | locus YBR136W, strain MEC1, hits give low values 0.971 | locus YBR160W, strain CDC28, hits give low values 0.971 | locus YDL017W, strain CDC7, hits give low values 0.968 | locus YDL028C, strain MPS1, hits give low values 0.975 | [1] 0.961 | locus YDL108W, strain KIN28, hits give low values 0.977 | locus YDL132W, strain cdc53, hits give low values 0.969 | locus YDL214C, strain PRR2, hits give low values 0.924 | locus YDR052C, strain DBF4, hits give low values 0.971 | locus YDR054C, strain cdc34, hits give low values 0.957 | locus YDR226W, strain ADK1, hits give low values 0.968 | locus YDR477W, strain SNF1, hits give low values 0.927 | locus YER123W, strain YCK3, hits give low values 0.841 | locus YER133W, strain GLC7, hits give low values 0.952 | locus YFL009W, strain cdc4, hits give low values 0.975 | locus YFL029C, strain CAK1, hits give low values 0.962 | locus YFR003C, strain YPI1, hits give low values 0.978 | locus YFR019W, strain FAB1, hits give low values 0.916 | locus YFR028C, strain CDC14, hits give low values 0.977 | locus YGR040W, strain KSS1, hits give low values 0.912 | locus YGR052W, strain FMP48, hits give low values 1 | locus YGR092W, strain DBF2, hits give low values 0.879 | [2] 0.903 | locus YHR079C, strain IRE1, hits give low values 0.96 | locus YHR082C, strain KSP1, hits give low values 0.987 | locus YHR205W, strain SCH9, hits give low values 0.925 | locus YIL147C, strain SLN1, hits give low values 0.968 | locus YJL095W, strain BCK1, hits give low values 0.939 | locus YJL128C, strain PBS2, hits give low values 0.967 | locus YJL157C, strain FAR1, hits give low values 0.926 | locus YJR016C, strain ILV3, hits give low values 0.976 | locus YJR066W, strain TOR1 (second series), hits give low values 0.86 | locus YJR066W, strain TOR1, hits give low values 1.01 | locus YKL048C, strain ELM1, hits give low values 0.927 | locus YKL067W, strain YNK1, hits give low values 0.952 | locus YKL101W, strain HSL1, hits give low values 0.913 | locus YKL193C, strain SDS22, hits give low values 0.976 | locus YKL203C, strain TOR2, hits give low values 0.985 | locus YLR133W, strain CKI1, hits give low values 0.926 | locus YLR403W, strain SFP1, hits give low values 0.917 | locus YML070W, strain DAK1, hits give low values 0.904 | locus YMR001C, strain CDC5, hits give low values 0.974 | locus YMR205C, strain PFK2 (second series), hits give low values 0.963 | locus YMR277W, strain FCP1, hits give low values 0.984 | locus YNL006W, strain LST8, hits give low values 0.989 | locus YNL020C, strain ARK1, hits give low values 0.939 | locus YNL161W, strain CBK1, hits give low values 0.974 | locus YNL183C, strain NPR1, hits give low values 0.956 | locus YNL207W, strain RIO2, hits give low values 0.975 | locus YNL222W, strain SSU72, hits give low values 0.975 | locus YNL307C, strain MCK1 (second series), hits give low values 0.858 | locus YOL078W, strain AVO1, hits give low values 0.968 | locus YOL136C, strain PFK27, hits give low values 0.908 | locus YOR061W, strain CKA2, hits give low values 0.83 | locus YOR119C, strain RIO1, hits give low values 0.994 | locus YOR231W, strain MKK1, hits give low values 0.914 | locus YOR329C, strain SCD5, hits give low values 0.97 | locus YPL031C, strain PHO85, hits give low values 0.944 | locus YPL153C, strain RAD53, hits give low values 0.92 | locus YPL204W, strain HRR25, hits give low values 0.914 | locus YPL209C, strain IPL1, hits give low values 0.967 | locus YPL256C, strain CLN2, hits give low values 0.894 | locus YPR025C, strain CCL1, hits give low values 0.978 | locus YPR106W, strain ISR1, hits give low values 0.957 | locus YPR111W, strain DBF20, hits give low values 0.953 | strain NNK1, hits give low values 0.967 | strain TSCII, hits give low values 0.97
active: locus YLR113W, strain HOG1, hits give low values 0.858

Reference: PubChem BioAssay AID1159580 (chemical genetic matrix, 2015)
